Bioassay records as filed in PubChem BioAssay.
CYP2C9 act = human CYP2C9 activators, primary screen, biochemical, luminescence; activation factor at 5 µM; AID 1024, 2008; Cytochrome P450 2C9 (Homo sapiens), P11712; 1.4% of 96,000 active; recombinant CYP2C9, luciferin-H conversion; hits give high values; factor 1 = untreated enzyme, 0 = blocked;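 active = activation factor of 2 or more for CYP2C9 at a 5 µM dose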;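 note: 0 = sulfaphenazole-blocked wells and 1 = vehicle-only wells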
CYP2C19 act = human CYP2C19 activators, primary screen, biochemical, luminescence; recombinant CYP2C19, luciferin-H EGE luminescence; hits give high values; 0 = fully inhibited enzyme, 1 = untreated enzyme; activation factor at 5 µM; AID 1025, 2008; 96,000 tested, under 10 active;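 active = activation factor of at least 2 at 5 µM in the primary screen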;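 note: 0 = wells with 2.5 mM tranylcypromine and 1 = vehicle-only wells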
Target sequence (P33261 whole entry, looked up): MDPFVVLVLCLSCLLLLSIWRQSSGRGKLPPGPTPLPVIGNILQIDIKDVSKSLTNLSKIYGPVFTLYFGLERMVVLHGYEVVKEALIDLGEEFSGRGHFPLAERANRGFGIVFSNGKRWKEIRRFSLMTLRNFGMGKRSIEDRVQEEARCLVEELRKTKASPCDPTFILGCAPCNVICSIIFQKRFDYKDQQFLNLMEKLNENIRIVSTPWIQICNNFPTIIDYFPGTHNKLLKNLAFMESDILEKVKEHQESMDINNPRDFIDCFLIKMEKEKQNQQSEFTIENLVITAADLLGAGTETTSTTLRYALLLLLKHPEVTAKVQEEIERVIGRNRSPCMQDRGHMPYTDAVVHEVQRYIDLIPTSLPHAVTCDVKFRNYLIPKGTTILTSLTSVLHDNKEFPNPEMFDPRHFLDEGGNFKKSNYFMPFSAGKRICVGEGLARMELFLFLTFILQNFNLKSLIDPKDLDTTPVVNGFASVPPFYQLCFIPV
CYP2C9 inh = blockers of cytochrome P450 2C9 activity – biochemical, luminescence, ADME assay, primary screen | AID 777, 2007 | CYP2C9 Supersomes, luciferin-H conversion | 20% of 96,000 active | inhibition, % at 5 µM;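 active = blocking of liver enzyme CYP2C9 beyond about 50% at 5 µM, limit read from the data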
Cav32 inh = Cav3.2 calcium influx blockers – cell-based, Fluo-4 calcium fluorescence, FDSS, MLSMR library, primary screen. Voltage-dependent T-type calcium channel subunit alpha-1H (Homo sapiens), O95180. Cav3.2-expressing cells; hits give low values. B-score at 10 µM. 4% of 100,000 active;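 active = single-dose well whose peak fluorescence ratio is a statistical outlier from its plate by either plate-standardised score or position-corrected B-score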
CYP2C19 inh = blockers of cytochrome P450 2C19 activity – biochemical, luminescence, ADME assay, primary screen; 21% of 96,000 active; P33261; inhibition, % at 5 µM; CYP2C19 Supersomes, luciferin-H EGE luminescence, 30 min;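 active = CYP2C19 inhibition above a set limit at 5 µM in the primary screen, cut at about 50% in these data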;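 note: plate controls were negative control wells for no effect and 2.5 mM tranylcypromine positive control for full effect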
Starred values were filed as active, the others as inactive. In the library only some 27% were active in any assay of this set; here they are far more common.

For COc1ccc(-n2nnnc2SCC(=O)c2cccc(OC)c2)cc1 the results were CYP2C9 act 0.7, CYP2C19 act 0.7, CYP2C9 inh 27, Cav32 inh 1.5 and CYP2C19 inh 27.
For O=C(c1ccncc1)N1CCN(c2cccc(C(F)(F)F)c2)CC1 the results were CYP2C9 act 0.1, CYP2C19 act 0, CYP2C9 inh 92*, Cav32 inh -0.032 and CYP2C19 inh 100*.
For Cc1ccc(S(=O)(=O)NNC(=O)c2sc3nc(C)cc(C)c3c2-n2cccc2)cc1 the results were CYP2C9 act 0, CYP2C19 act 0.2, CYP2C9 inh 99*, Cav32 inh -3.8 and CYP2C19 inh 81*.
For CCCOC(=O)c1ccc(Oc2c(-c3ccc(OCC)cc3O)n[nH]c2C)cc1 the results were CYP2C9 act 0, CYP2C19 act 0.2, CYP2C9 inh 98*, Cav32 inh -0.2 and CYP2C19 inh 84*.
`CS(=O)(=O)N(CC(=O)N1CCC(C(N)=O)CC1)c1ccc(Cl)c(C(F)(F)F)c1` gave CYP2C9 act 1, CYP2C19 act 1.1, CYP2C9 inh -4, Cav32 inh -0.92 and CYP2C19 inh -5.
CCOc1cc(C)c(C(C)C)cc1S(=O)(=O)N1CCOCC1 was read as CYP2C9 act 0.8, CYP2C19 act 0.5, CYP2C9 inh 16, Cav32 inh -1.3 and CYP2C19 inh 45.
Screening Cc1nc(SCc2c(F)cccc2Cl)c2c(=O)n(C)c(=O)n(C)c2n1 returned CYP2C9 act 0.7, CYP2C19 act 0.9, CYP2C9 inh 29, Cav32 inh -1.4 and CYP2C19 inh 12.
Screening Cc1ccc(S(=O)(=O)N2CCCC2C(=O)Nc2cc(C)on2)cc1 (stereo not given) returned CYP2C9 act 1.4, CYP2C19 act 1, CYP2C9 inh -39, Cav32 inh 0.48 and CYP2C19 inh 2.
For O=C(CN(c1ccc(F)cc1)S(=O)(=O)c1ccc2c(c1)OCCO2)NCc1ccncc1 the results were CYP2C9 act 0.3, CYP2C19 act 0.1, CYP2C9 inh 73*, Cav32 inh 1.7 and CYP2C19 inh 90*.
For Cn1ncc(Br)c1C(=O)Nc1ccc(Cl)cn1 the results were CYP2C9 act 0.9, CYP2C19 act 0.9, CYP2C9 inh 12, Cav32 inh -0.38 and CYP2C19 inh 12.
For COc1ccc(-c2cc(-c3ccccc3)c(C#N)c(S(C)=O)n2)cc1 (stereo not given) the results were CYP2C9 act 0.3, CYP2C19 act 0.5, CYP2C9 inh 68*, Cav32 inh -1.4 and CYP2C19 inh 47.
For COc1ccc(N2CCN(/C(=N\S(=O)(=O)c3ccccc3)Nc3nc(C)cc(C)n3)CC2)cc1 the results were CYP2C9 act 0.3, CYP2C19 act 0.9, CYP2C9 inh 67*, Cav32 inh 0.9 and CYP2C19 inh 11.
For CS(=O)(=O)N1CCCC(C(=O)NCc2cccs2)C1 (stereo not given) the results were CYP2C9 act 1, CYP2C19 act 1, CYP2C9 inh 3, Cav32 inh 0.46 and CYP2C19 inh 0.
COc1ccc(C)cc1NC(=O)c1ccc2c(c1)OCO2 was read as CYP2C9 act 1.8, CYP2C19 act 0.1, CYP2C9 inh -76, Cav32 inh -1.8 and CYP2C19 inh 86*.
`O=C(NC(Cc1ccccc1)c1ccc2c(c1)OCCCO2)c1ccccc1` (stereo not given) gave CYP2C9 act 0.3, CYP2C19 act 0.7, CYP2C9 inh 65*, Cav32 inh -0.24 and CYP2C19 inh 31.
For CCCC(NS(=O)(=O)c1ccc(Br)cc1)C(=O)O (stereo not given) the results were CYP2C9 act 0.8, CYP2C19 act 0.8, CYP2C9 inh 18, Cav32 inh -0.29 and CYP2C19 inh 25.
For O=C(C1Cc2ccccc2CN1S(=O)(=O)c1cccs1)N1CCCCC1 (stereo not given) the results were CYP2C9 act 0.9, CYP2C19 act 0.7, CYP2C9 inh 8, Cav32 inh 0.21 and CYP2C19 inh 26.
Screening Cn1c(=O)oc2cc(S(=O)(=O)N3CCCC(C(=O)NCc4cccs4)C3)ccc21 (stereo not given) returned CYP2C9 act 0.7, CYP2C19 act 0.8, CYP2C9 inh 27 and CYP2C19 inh 24.
For Cc1cc(C(=O)N2CCN(c3ccccc3)CC2)c(C)o1 the results were CYP2C9 act 1, CYP2C19 act 0.6, CYP2C9 inh -5, Cav32 inh -0.53 and CYP2C19 inh 38.
Screening COc1ccc(COCCN2CCN(S(=O)(=O)c3ccc(C)cc3)CCC2=O)cc1 returned Cav32 inh 0.022.
`CNS(=O)(=O)c1cccc(C(=O)OCC(=O)N2CCc3ccccc3C2)c1` gave CYP2C9 act 1.7, CYP2C19 act 0.7, CYP2C9 inh -70, Cav32 inh 0.42 and CYP2C19 inh 33.
`Cc1cccc(C(=O)N2CCN(c3ccc([N+](=O)[O-])c(N4CCOCC4)c3)CC2)c1` gave CYP2C9 act 0.5, CYP2C19 act 1, CYP2C9 inh 54*, Cav32 inh 3.7* and CYP2C19 inh 3.
For O=C(Nc1nccs1)C1CCN(S(=O)(=O)c2c(Cl)cccc2Cl)CC1 the results were CYP2C9 act 0.6, CYP2C19 act 0.1, CYP2C9 inh 40, Cav32 inh -2.4 and CYP2C19 inh 92*.
`N#CC1=C(N)N=C(SCc2cccc3ccccc23)C(C(N)=O)C12CCCCC2` (stereo not given) gave CYP2C9 act 0.3, CYP2C19 act 0.3, CYP2C9 inh 74*, Cav32 inh -2.2 and CYP2C19 inh 72*.
Screening CC(=O)Nc1cccc(OCC(=O)NS(=O)(=O)c2ccc(Cl)cc2)c1 returned CYP2C9 act 0.5, CYP2C19 act 1, CYP2C9 inh 46, Cav32 inh -0.38 and CYP2C19 inh -5.
For Cc1cc(C)cc(OCC(=O)Nc2cccc(-c3nnc(-c4ccco4)o3)c2)c1 the results were CYP2C9 act 0.2, CYP2C19 act 0.3, CYP2C9 inh 80*, Cav32 inh -2.2 and CYP2C19 inh 67*.
For COc1ccc(/C=N/NC(=O)c2ccoc2C)cc1COc1ccc(Cl)cc1 the results were CYP2C9 act 0.6, CYP2C19 act 0.9, CYP2C9 inh 37, Cav32 inh -6.5* and CYP2C19 inh 14.
Screening O=C(NCc1ccc2c(c1)OCO2)c1cc(-c2ccccc2)on1 returned CYP2C9 act 1.2, CYP2C19 act 1, CYP2C9 inh -16, Cav32 inh -4.6* and CYP2C19 inh 4.
For Cc1cccc(OCC(=O)NNc2c3ccccc3nc3ccccc23)c1 the results were CYP2C9 act 2*, CYP2C19 act 1, CYP2C9 inh -95, Cav32 inh -2.6 and CYP2C19 inh 5.
Screening O/N=C1\CC/C(=N\O)c2nn(-c3ccc(Cl)cc3Cl)nc21 returned CYP2C9 act 0.8, CYP2C19 act 1.1, CYP2C9 inh 16, Cav32 inh 0.13 and CYP2C19 inh -9.
Cc1ccc(C)c2[nH]c(=O)c(CN(CCN3CCOCC3)Cc3nnnn3CC3CCCO3)cc12 (stereo not given) was read as CYP2C9 act 1.1, CYP2C19 act 1.1, CYP2C9 inh -14, Cav32 inh 0.11 and CYP2C19 inh -6.
`CC(=O)c1sc2nc(=O)c(C)nn2c1C` gave CYP2C9 act 1.1, CYP2C19 act 1.1, CYP2C9 inh -12, Cav32 inh -0.23 and CYP2C19 inh -5.
`N#C/C(=C\c1cn[nH]c1-c1ccccc1)C(=O)NC1CCCCCC1` gave CYP2C9 act 2*, CYP2C19 act 1, CYP2C9 inh -98, Cav32 inh -2.9 and CYP2C19 inh -3.
Screening Cc1cc(C)cc(OCC(=O)Nc2cccc(C(=O)O)c2)c1 returned CYP2C9 act 0.9, CYP2C19 act 1, CYP2C9 inh 8, Cav32 inh 0.51 and CYP2C19 inh -4.
